According to the supplement of paper PMC11732987, “Enantioselective OTUD7B fragment discovery through chemoproteomics screening and high-throughput optimisation” (Communications Chemistry, 2025):

How the values were obtained:
Assay in all cases: log2 ratio of Biotin-Ahx-Ub-VS probe labelling (fragment/DMSO); higher = less target engagement (more negative = stronger competition), active = hit call of the paper (q ≤ 0.05, log2 ratio ≤ -1)
Details in all cases: compound concentration: 200 uM; treatment time: 3 h
USP42 = target: T1, USP42 (UniProt Q9H9J4)
T1 sequence (whole entry): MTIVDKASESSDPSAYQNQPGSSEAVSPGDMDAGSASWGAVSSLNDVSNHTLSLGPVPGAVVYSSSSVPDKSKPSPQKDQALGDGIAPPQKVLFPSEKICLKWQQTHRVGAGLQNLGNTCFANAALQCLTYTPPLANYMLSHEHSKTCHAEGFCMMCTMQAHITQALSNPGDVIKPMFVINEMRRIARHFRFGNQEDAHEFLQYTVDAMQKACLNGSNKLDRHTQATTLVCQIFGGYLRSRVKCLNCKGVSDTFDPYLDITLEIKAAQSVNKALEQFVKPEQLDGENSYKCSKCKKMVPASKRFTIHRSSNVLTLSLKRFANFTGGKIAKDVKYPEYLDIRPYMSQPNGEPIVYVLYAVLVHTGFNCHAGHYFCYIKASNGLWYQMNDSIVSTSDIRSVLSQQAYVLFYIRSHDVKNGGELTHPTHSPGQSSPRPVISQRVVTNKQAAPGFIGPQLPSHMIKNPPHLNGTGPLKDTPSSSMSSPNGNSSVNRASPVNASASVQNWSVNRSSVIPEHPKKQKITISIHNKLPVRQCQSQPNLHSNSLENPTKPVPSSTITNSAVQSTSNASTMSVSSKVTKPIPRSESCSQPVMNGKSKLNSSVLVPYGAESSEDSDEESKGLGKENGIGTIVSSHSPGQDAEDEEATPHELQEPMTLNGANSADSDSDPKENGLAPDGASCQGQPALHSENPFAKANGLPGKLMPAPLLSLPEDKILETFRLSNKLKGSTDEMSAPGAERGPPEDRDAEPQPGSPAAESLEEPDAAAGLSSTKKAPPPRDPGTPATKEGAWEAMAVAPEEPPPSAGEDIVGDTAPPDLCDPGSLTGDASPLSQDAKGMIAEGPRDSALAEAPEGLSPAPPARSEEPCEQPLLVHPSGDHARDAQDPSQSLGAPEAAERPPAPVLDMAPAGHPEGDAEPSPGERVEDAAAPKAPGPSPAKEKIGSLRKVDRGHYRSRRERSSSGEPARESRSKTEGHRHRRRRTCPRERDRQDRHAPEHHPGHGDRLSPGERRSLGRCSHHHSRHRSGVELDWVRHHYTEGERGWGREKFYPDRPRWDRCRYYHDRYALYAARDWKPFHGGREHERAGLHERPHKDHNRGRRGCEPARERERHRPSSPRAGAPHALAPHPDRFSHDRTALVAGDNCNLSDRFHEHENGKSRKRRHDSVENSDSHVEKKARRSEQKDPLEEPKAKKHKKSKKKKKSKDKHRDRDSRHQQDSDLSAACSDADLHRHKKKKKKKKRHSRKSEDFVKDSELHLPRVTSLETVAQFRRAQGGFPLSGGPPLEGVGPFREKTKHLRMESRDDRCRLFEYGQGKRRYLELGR
Procedure, shortened: (§1)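 Labelling with Biotin-Ahx-Ub-VS (0.5 µM final, 1 h) followed a 3 h triplicate treatment of HEK293T lysate (495 µg per sample, Tris/CHAPS/IGEPAL buffer with protease inhibitors) with fragment at 200 µM or vehicle. Labelled DUBs were NeutrAvidin-enriched, digested with LysC and trypsin, and run by diaPASEF LC-MS/MS. The values, average log2 fragment/vehicle ratios by unpaired t-test, come from global-median-normalised Spectronaut label-free quantities. Proteins with ≥2 unique peptides were used.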

USP46 = USP46 (UniProt P62068)
Procedure, shortened: as §1

USP47 = target: T2, USP47 (UniProt Q96K76)
T2 sequence (whole entry): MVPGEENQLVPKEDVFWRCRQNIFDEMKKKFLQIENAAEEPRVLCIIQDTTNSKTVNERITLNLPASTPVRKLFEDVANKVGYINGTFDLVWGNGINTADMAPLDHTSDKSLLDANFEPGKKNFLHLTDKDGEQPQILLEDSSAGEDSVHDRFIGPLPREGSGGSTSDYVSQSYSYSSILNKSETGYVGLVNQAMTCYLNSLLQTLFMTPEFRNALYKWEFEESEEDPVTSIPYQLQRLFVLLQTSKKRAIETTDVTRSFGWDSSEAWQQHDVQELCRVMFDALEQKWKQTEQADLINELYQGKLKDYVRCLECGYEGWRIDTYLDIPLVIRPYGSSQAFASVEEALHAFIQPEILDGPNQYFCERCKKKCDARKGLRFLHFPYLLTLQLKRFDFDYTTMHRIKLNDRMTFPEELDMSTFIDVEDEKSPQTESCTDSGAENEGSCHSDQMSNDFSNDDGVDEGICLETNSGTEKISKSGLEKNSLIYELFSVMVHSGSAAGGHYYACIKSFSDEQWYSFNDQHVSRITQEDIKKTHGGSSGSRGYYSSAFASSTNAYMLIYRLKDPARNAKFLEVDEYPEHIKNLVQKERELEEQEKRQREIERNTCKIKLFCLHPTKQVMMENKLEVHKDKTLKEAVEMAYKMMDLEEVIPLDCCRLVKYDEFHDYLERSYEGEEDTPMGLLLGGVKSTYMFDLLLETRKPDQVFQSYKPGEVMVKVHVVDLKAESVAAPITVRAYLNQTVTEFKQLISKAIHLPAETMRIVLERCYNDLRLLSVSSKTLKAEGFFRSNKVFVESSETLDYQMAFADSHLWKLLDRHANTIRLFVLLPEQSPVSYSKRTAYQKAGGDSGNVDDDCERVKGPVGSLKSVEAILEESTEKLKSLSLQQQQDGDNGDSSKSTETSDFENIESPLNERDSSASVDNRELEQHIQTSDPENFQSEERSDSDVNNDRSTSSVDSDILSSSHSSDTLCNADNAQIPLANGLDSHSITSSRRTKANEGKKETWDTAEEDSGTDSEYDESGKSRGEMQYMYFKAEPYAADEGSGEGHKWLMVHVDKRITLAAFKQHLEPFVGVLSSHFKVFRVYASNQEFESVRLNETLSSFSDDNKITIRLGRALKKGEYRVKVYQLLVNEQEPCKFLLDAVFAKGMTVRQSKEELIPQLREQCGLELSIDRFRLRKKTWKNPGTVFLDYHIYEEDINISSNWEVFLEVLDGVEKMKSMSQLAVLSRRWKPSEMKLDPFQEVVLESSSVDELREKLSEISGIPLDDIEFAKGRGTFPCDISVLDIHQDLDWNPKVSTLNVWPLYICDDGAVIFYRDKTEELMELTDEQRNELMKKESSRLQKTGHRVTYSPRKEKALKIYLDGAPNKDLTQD
Procedure, shortened: as §1

USP48 = target: T3, USP48 (UniProt Q86UV5)
T3 sequence (whole entry): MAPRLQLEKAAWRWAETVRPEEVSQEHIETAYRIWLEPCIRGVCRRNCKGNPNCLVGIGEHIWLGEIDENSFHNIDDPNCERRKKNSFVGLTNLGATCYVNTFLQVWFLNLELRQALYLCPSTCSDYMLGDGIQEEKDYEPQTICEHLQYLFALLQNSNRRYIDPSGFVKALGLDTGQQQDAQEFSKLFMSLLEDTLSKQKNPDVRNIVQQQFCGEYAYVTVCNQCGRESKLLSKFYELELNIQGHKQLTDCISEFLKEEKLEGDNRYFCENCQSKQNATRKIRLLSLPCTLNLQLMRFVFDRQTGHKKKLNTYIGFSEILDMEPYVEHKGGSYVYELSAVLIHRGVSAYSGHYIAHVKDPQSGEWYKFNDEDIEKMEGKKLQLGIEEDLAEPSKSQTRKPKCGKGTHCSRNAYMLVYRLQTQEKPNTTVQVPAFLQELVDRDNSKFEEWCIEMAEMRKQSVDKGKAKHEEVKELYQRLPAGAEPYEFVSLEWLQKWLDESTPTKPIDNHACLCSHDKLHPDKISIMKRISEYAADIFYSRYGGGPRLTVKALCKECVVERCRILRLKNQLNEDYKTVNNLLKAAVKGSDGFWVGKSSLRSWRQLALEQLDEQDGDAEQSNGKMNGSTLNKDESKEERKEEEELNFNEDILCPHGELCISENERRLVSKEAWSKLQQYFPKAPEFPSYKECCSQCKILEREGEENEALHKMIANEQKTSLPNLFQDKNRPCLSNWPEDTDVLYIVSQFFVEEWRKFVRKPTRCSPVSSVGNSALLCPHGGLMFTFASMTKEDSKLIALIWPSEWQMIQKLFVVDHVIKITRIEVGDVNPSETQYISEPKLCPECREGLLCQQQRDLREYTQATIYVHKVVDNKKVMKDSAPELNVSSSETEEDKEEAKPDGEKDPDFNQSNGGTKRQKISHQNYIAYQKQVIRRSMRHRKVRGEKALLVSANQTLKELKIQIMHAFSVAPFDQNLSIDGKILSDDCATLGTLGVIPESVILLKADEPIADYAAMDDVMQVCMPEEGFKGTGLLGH
Procedure, shortened: as §1

USP5 = target: T4, USP5 (UniProt P45974)
T4 sequence (whole entry): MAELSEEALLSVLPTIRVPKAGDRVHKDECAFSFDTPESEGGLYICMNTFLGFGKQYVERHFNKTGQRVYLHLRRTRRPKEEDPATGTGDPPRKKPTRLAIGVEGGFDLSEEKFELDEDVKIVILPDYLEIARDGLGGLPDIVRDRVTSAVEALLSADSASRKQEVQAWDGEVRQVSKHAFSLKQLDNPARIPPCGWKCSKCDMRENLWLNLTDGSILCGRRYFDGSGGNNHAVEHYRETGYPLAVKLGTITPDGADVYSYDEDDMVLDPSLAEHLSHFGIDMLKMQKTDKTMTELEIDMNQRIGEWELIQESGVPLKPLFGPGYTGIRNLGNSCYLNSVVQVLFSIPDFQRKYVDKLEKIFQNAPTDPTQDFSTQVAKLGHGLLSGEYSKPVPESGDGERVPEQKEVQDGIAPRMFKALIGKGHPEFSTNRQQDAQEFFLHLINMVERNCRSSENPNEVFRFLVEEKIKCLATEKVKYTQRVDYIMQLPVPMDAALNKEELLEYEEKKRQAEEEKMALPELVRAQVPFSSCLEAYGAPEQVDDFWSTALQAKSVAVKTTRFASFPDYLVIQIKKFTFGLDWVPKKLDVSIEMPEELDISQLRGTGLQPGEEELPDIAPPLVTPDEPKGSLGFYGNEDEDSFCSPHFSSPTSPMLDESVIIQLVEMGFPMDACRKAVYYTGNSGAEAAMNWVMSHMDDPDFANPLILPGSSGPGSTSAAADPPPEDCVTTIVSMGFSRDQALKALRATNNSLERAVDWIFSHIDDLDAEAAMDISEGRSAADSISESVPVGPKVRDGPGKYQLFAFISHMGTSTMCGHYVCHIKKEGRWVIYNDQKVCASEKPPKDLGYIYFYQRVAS
Procedure, shortened: as §1

USP54 = USP54 (UniProt Q70EL1)
Procedure, shortened: as §1

USP7 = USP7 (UniProt Q93009)
Procedure, shortened: as §1

USP8 = target: T5, USP8 (UniProt P40818)
T5 sequence (whole entry): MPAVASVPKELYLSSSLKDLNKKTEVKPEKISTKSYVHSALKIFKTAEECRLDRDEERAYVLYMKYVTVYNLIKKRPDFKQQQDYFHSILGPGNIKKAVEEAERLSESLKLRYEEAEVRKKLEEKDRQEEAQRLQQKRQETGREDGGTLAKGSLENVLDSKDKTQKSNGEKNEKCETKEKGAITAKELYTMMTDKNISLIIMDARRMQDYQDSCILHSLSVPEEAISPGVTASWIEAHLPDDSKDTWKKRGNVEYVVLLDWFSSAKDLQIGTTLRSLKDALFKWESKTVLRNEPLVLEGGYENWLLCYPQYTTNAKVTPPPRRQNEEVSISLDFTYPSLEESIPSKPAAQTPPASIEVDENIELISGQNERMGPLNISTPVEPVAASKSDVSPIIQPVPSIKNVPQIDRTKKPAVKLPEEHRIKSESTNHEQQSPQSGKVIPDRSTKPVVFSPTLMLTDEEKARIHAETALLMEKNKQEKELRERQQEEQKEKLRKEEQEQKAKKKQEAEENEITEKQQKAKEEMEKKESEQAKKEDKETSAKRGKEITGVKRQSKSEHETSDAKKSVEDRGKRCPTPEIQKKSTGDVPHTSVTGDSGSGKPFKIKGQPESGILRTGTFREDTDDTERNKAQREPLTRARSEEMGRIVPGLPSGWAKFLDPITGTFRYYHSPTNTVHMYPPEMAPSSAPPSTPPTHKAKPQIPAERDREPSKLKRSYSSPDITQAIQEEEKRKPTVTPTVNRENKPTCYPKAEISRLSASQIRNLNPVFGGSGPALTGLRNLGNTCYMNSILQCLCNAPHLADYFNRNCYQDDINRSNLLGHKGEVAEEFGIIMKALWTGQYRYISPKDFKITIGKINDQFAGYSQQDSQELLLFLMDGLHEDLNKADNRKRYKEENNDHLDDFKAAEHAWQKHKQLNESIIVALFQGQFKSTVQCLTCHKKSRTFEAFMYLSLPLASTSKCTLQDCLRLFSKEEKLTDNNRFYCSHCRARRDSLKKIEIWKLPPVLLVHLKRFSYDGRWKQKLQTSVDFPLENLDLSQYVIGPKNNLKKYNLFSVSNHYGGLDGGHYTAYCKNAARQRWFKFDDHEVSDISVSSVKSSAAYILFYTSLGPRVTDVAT
Procedure, shortened: as §1

USP9X = USP9X (UniProt Q93008)
Procedure, shortened: as §1

UniProt O00487 = target: UniProt O00487
Procedure, shortened: as §1

Measured: log2 ratio of Biotin-Ahx-Ub-VS probe labelling

UniProt O00487, sequence (O00487 whole entry): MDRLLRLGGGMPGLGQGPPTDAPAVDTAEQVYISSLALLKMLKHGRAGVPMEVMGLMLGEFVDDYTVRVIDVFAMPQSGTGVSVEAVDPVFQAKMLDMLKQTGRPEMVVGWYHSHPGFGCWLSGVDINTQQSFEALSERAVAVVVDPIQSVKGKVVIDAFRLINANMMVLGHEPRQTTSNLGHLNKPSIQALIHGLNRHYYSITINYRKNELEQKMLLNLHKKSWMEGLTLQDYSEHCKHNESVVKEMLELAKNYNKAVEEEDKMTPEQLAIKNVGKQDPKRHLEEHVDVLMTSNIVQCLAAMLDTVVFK
USP7, sequence (Q93009 whole entry, looked up): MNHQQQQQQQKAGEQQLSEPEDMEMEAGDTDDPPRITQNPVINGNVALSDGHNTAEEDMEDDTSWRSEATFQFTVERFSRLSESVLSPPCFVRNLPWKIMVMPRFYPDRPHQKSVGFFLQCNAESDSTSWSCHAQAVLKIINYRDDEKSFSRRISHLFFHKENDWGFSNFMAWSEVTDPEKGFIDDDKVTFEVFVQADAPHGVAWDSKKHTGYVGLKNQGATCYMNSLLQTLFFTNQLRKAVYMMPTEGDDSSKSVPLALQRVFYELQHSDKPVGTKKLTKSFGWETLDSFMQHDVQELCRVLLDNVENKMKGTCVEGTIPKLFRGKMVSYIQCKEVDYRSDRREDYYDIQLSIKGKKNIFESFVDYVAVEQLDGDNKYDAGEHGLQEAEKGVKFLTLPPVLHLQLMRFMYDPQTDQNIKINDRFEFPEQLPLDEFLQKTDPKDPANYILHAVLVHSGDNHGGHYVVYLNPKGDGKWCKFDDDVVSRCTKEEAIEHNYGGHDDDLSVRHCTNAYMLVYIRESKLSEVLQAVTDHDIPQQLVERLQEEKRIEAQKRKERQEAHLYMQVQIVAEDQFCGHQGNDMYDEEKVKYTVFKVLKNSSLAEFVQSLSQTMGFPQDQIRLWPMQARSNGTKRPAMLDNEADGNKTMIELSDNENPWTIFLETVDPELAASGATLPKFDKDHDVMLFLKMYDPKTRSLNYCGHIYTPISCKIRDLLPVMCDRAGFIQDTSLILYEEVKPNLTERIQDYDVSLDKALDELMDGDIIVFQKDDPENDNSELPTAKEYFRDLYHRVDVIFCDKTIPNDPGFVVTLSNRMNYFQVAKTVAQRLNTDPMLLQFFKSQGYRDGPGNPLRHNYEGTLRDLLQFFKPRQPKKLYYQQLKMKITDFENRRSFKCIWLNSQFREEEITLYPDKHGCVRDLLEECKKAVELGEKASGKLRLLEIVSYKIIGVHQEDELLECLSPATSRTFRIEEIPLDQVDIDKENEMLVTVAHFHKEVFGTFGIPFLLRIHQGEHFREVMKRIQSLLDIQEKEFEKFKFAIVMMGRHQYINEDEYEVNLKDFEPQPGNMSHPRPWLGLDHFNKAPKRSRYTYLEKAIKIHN
USP54, sequence (Q70EL1 whole entry): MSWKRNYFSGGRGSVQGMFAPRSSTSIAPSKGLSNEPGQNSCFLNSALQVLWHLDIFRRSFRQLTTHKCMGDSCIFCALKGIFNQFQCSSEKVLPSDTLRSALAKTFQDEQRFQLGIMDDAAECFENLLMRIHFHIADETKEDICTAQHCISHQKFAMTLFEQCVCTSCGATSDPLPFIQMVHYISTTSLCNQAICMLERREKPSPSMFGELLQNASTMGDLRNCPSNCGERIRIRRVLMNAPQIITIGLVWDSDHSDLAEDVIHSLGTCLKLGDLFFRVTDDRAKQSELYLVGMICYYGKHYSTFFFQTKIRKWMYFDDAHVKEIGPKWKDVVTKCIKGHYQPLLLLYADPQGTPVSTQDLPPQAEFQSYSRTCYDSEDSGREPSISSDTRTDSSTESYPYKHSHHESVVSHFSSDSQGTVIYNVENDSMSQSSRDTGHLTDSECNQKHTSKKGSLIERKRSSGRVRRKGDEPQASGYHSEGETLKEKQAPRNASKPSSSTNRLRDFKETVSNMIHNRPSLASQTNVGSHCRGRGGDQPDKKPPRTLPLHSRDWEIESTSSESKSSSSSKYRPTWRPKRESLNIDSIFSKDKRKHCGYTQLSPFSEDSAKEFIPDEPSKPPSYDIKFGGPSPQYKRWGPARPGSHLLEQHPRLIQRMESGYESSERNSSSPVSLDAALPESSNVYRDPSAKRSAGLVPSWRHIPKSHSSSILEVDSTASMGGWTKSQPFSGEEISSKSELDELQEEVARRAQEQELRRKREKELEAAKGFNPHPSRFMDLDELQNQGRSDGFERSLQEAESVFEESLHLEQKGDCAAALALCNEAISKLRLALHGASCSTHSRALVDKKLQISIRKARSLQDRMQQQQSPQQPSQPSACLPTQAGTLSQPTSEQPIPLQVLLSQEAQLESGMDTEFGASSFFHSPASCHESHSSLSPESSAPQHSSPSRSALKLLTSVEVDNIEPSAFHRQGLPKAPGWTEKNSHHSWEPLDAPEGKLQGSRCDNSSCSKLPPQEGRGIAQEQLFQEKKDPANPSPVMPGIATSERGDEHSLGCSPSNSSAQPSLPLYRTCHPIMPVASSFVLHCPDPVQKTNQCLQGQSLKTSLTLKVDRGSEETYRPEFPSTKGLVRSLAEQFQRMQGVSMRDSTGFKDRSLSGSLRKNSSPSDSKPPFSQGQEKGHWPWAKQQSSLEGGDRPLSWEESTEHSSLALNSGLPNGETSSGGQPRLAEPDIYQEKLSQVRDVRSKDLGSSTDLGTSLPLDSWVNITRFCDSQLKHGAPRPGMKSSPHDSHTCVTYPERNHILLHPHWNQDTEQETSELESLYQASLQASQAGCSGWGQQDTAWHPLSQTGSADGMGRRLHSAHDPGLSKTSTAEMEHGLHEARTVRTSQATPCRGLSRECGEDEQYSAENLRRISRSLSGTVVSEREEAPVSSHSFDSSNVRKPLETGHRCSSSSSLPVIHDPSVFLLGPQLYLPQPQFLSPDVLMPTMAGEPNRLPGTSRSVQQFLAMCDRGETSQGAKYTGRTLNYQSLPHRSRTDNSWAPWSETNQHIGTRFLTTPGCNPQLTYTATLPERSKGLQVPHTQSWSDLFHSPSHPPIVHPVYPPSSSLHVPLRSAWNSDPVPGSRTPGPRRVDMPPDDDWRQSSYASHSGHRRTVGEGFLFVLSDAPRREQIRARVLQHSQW
USP46, sequence (P62068 whole entry): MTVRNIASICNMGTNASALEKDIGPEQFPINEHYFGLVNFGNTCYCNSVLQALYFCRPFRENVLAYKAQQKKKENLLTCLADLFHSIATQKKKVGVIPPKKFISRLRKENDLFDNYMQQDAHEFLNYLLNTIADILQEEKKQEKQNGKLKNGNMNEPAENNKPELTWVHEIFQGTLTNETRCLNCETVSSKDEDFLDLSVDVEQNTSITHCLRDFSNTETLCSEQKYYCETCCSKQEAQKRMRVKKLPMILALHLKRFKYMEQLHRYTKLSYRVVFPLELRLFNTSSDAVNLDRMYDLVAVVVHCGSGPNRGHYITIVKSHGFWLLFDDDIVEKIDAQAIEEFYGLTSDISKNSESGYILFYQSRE

CCN(C(=O)CCl)C1CCCCC1
inactive: USP42 0.177 | USP46 -0.202 | USP47 -0.157 | USP48 -0.238 | USP5 0.443 | USP54 0.0425 | USP7 -0.372 | USP8 0.0715 | USP9X -0.0791 | UniProt O00487 0.0502
